# According to PubChem BioAssay (Tox21):
# Records with an inconclusive call do not appear. Where a call stands in place of a potency, no number is given. A structure can be active in one record and inactive in another. Activity calls are given as the source filed them. The call rests on the fitted dose curve; in most records, active means well fitted activation curve with a large enough effect in the signal ratio in the repeat runs (not every such curve was filed as active); inconclusive means weak or mixed curves; inactive means flat fitted curve, though single readings scatter; the % refers to the signal ratio.
# Experiment: qHTS assay to identify small molecule agonists of H2AX (AID 1224845)
# Conditions: CHO-K1 phospho-H2AX Ser139 HTRF, 3 h; series mostly up to 154 µM; activation (H2AX phosphorylation): at the top concentration
# Excerpt: National Center for Advancing Translational Sciences [NCATS]
# NIH Chemical Genomics Center [NCGC]
# U.S. Environmental Protection Agency [EPA]
# National Institutes of Environmental Health Sciences [NIEHS]
# National Toxicology Program [NTP]
# U.S. Food and Drug Administration [FDA]
# HTRF phospho-H2AX (Ser139) assay (Cisbio Bioassays, US) enables the quantitative detection of the histone variant H2AX when phosphorylated on serine 139. When double-stranded DNA breaks, either by ionizing radiation or endogenous physiological processes, H2AX becomes phosphorylated at Ser139. This phospho-Ser139 serves as a sensitive biomarker for the detection of such breaks, localizing the site of DNA repair. So, HTRF phospho-H2AX Ser139 is a pertinent assay to study genome stability, the cell cycle, DNA repair, and it serves as a biomarker for cancer, and to understand aging. Wild type CHO-K1 cells were used to identify the inducers of Phospho-H2AX Ser 139 from the Tox21 10K compound collections.
# Tox21 Assay Protocol Summary:
# The CHO-K1 cells suspended in culture medium containing 10% FBS were dispensed at 1000 cells/ 3 ul/well in 1536-well white wall/solid bottom plates (Greiner Bio-One North America, NC) using a Multidrop Combi (Thermo Fisher Scientific Inc., Waltham, MA). After the assay plates were incubated at 37C overnight, 23 nl of compounds at 15 concentrations (from 5-48 columns) or positive control (from 1 to 4 columns) were transferred to the assay plates using a Pintool station (Wako, San Diego, CA) into each well resulting in a final DMSO concentration of 0.76%. After 3hr incubation at 37C, 1 uL/well Supplemented Lysis buffer (diluted 100 fold blocking reagent in lysis buffer) (HTRF Phospho-H2A.X (S139) Assay kit from Cisbio US Inc., Bedford, MA) was added using a Flying Reagent Dispenser (FRD) (Aurora Discovery, CA). After 10sec spin at 1000 rpm in a plate centrifuge, the assay plates were incubated at room temperature for 30 min. Then followed by the addition of 1 uL/well detection buffer (containing a mixture of two antibodies, one labeled with cryptate, Anti pH2AX (S139)-K and another labeled with d2, Anti H2AX-d2) using FRD. After incubation at room temperature for 24 hr, the time resolved fluorescence at excitation 320 nm and emissions at 665 nm and 620 nm was measured using an Envision plate reader (PerkinElmer, Waltham, MA).
# Potency means the concentration at half of the fitted maximal effect.
SMILES,Potency,activation (H2AX phosphorylation)
CC1CC(OC(=O)c2ccccc2O)CC(C)(C)C1 (stereo not given),inactive,
c1ccc2ccccc2c1,inactive,
CCCCCCCCCCCCN,inactive,
NCc1cccc(CN)c1,inactive,
CCCCCCCCCCC=CC1CC(=O)OC1=O (stereo not given),inactive,
O=C1N=C(O)CN1/N=C/c1ccc(-c2ccc([N+](=O)[O-])cc2)o1,,0.612% [at 70.9 µM] (inactive)
O=[N+]([O-])C(CO)(CO)CO,inactive,
COC(=O)c1ccccc1O,inactive,
O=S(=O)(O)CCS,inactive,
CCCCCCCCC,inactive,
O=C1O[C@H](CO)[C@@H](O)[C@H](O)[C@H]1O,inactive,
C/C=C(C)/C=C/C=C(C)C,inactive,
CCC(C)C=O (stereo not given),inactive,
CCC(=O)O,inactive,
CCCCC(CC)COC(=O)CCCCCCCC(=O)OCC(CC)CCCC (stereo not given),,-3.39% (inactive)
Cc1cc(=O)[nH]c(C(C)C)n1,inactive,
O=c1c(-c2ccc(O)cc2)coc2cc(O)ccc12,inactive,
Cc1ccc(C)c(C)c1,inactive,
Oc1ccc2ccccc2c1,,2.97% (inactive)
CC1=C(/C=C/C(C)=C/C=C/C(C)=C/CO)C(C)(C)CCC1,inactive,

SMILES,Potency,activation (H2AX phosphorylation)
O=C(Oc1ccccc1)c1ccc(O)cc1,inactive,
CS(=O)(=O)Nc1ccc([N+](=O)[O-])cc1Oc1ccccc1,inactive,
CCc1ccc(O)cc1,,0.71% (inactive)
CCCCC(CC)COC(C)=O (stereo not given),inactive,
COC(=O)c1ccc(C(=O)OC)cc1,,0.702% (inactive)
CC(C)(N=C=O)c1cccc(C(C)(C)N=C=O)c1,inactive,
C=C(C)C(=O)OCC(CC)(COC(=O)C(=C)C)COC(=O)C(=C)C,inactive,
COCC(C)O (stereo not given),inactive,
O=C(Cl)c1c(Cl)c(Cl)c(C(=O)Cl)c(Cl)c1Cl,,-2.5% (inactive)
NCCNCCNCCNCCN,inactive,
C=C1C2CCC(C2)C1(C)C (stereo not given),inactive,
Oc1ccc(OCc2ccccc2)cc1,22.1 µM (active) and inactive,
CCc1ccccc1O,,-2.8% (inactive)
C[C@@H](O)[C@H]1C(=O)N2C(C(=O)O)=C(S[C@@H]3CN[C@H](C(=O)N(C)C)C3)[C@H](C)[C@H]12,inactive,
CC1COc2ccccc2N1C(=O)C(Cl)Cl (stereo not given),inactive,
OC[C@@H](O)[C@H](O)[C@H](O)[C@@H](O)CO,inactive,
CCOC(=O)/C=C\C(=O)OCC,inactive,
CC(C)n1c(/C=C/[C@@H](O)C[C@@H](O)CC(=O)O)c(-c2ccc(F)cc2)c2ccccc21,,2.56% [at 70.9 µM] (inactive)
Nc1cc(-c2ccncc2)c[nH]c1=O,,0.568% [at 70.9 µM] (inactive)
Cc1ccc(N)c(S(=O)(=O)O)c1,inactive,
